# Data taken from ChEMBL document CHEMBL3988442, “University of Dundee, Small-Polar-MMV Screening Library” (2021).
# Biological target: T1, Methionyl-tRNA synthetase, putative (Leishmania donovani (strain BPK282A1)) (UniProt E9BF75)
# T1 sequence (whole entry): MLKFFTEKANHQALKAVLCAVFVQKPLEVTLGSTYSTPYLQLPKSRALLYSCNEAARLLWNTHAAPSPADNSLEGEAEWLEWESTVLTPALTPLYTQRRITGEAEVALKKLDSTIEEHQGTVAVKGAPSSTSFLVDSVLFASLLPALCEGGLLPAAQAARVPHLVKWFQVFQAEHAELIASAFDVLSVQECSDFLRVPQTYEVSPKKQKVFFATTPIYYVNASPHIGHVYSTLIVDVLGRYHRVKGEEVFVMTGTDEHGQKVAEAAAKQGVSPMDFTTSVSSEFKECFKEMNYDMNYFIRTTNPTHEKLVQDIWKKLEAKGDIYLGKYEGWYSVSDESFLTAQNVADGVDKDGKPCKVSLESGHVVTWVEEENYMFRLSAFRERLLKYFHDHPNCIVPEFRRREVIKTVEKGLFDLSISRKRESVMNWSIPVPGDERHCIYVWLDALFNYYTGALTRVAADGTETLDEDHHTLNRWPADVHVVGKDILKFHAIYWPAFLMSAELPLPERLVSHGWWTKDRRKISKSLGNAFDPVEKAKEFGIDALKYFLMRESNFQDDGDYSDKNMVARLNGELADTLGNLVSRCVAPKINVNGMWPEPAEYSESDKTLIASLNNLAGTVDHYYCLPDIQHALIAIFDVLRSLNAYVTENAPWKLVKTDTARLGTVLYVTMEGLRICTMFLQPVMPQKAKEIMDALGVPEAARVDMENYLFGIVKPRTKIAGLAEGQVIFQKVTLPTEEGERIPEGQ
# Assay: Leishmania donovani Methionine tRNA synthetase (LdMetRS):v7. Dose response assay
# Type: functional
# Set-up: conc 80 nM, time 150 minutes
smiles,measurement,setting,value
OCCNc1ccnc(Nc2cccc(C(F)(F)F)c2)n1,PXC50,"BOTTOM -3.630779809, HILLSLOPE 0.738811655, MAX_EFFECT 60.88631985, TOP 100.0",4.28
Oc1ccccc1-c1nc(Nc2ccccc2Cl)c2ccccc2n1,PXC50,MAX_EFFECT 30.74074074,< 4
OCCNc1nccc(Cl)n1,PXC50,MAX_EFFECT 0.560747664,< 4
COc1ccccc1NC(=O)NC1CCCCC1,PXC50,MAX_EFFECT 21.47001934,< 4
CN(CCO)c1ccnc(Nc2cccc(C(F)(F)F)c2)n1,PXC50,"BOTTOM -8.924411722, HILLSLOPE 0.906080231, MAX_EFFECT 87.09055877, TOP 92.74987259",5.38
C[C@H](CO)Nc1ccnc(Nc2ccc(F)c(F)c2)n1,PXC50,"BOTTOM -1.459719323, HILLSLOPE 0.865053746, MAX_EFFECT 69.36416185, TOP 100.0",4.44
OCCCNc1ccnc(Nc2ccc(F)c(F)c2)n1,PXC50,"BOTTOM 8.063501062, HILLSLOPE 0.925044522, MAX_EFFECT 61.50943396, TOP 93.0681126",4.25
Cn1ncc2c(NCCO)nc(NCCCO)nc21,PXC50,MAX_EFFECT 7.543520309,< 4
Cn1c(NC(=O)Nc2ccccc2Cl)nc2ccccc21,PXC50,MAX_EFFECT 5.925925926,< 4
Cn1ncc2c(NCCO)nc(NCc3ccccc3)nc21,PXC50,MAX_EFFECT 4.528301887,< 4
Cn1ncc2c(NCCO)nc(Nc3ccc(F)cc3)nc21,PXC50,"BOTTOM 3.895127381, HILLSLOPE 1.044427324, MAX_EFFECT 67.40740741, TOP 80.2965153",4.65
OCCCNc1nccc(Nc2ccc(F)c(F)c2)n1,PXC50,MAX_EFFECT 15.09433962,< 4
COc1ccc(OC)c(NC(=O)N2CCOc3ccc(C)cc32)c1,PXC50,MAX_EFFECT 7.777777778,< 4
C[C@H](CO)Nc1ccnc(Nc2cccc(F)c2)n1,PXC50,MAX_EFFECT 26.58959538,< 4
CN(CCO)c1nc(NCCO)c2cnn(C)c2n1,PXC50,MAX_EFFECT 9.248554913,< 4
NS(=O)(=O)c1cccn2c1nc1cccnc12,PXC50,MAX_EFFECT 1.851851852,< 4
Cn1ncc2c(NC3CCC3)nc(Nc3ccc(F)c(F)c3)nc21,PXC50,"BOTTOM 4.327233824, HILLSLOPE 1.310483513, MAX_EFFECT 62.26415094, TOP 64.55009742",5.13
C[C@@H](CO)Nc1nccc(Cl)n1,PXC50,MAX_EFFECT 6.91588785,< 4
OCCCNc1ccnc(Nc2cccc(F)c2)n1,PXC50,MAX_EFFECT 28.51637765,< 4
COc1ccccc1NC(=O)Nc1cc(C(=O)O)ccc1OC,PXC50,MAX_EFFECT 5.794392523,< 4
Cc1cc(Nc2ncccc2S(N)(=O)=O)cc(C(F)(F)F)c1,PXC50,MAX_EFFECT 10.97804391,< 4
C[C@@H](CO)Nc1ccnc(Nc2ccc(F)c(F)c2)n1,PXC50,MAX_EFFECT 40.46242775,< 4
Cn1ncc2c(NCCO)nc(NCCn3cccn3)nc21,PXC50,MAX_EFFECT 36.99421965,< 4
CCn1c(NC(=O)Nc2ccccc2C)nc2ccccc21,PXC50,MAX_EFFECT 7.777777778,< 4
Clc1cc(Cl)cc(NCc2ccc3[nH]ncc3c2)c1,PXC50,MAX_EFFECT 28.48948375,< 2.7
Nc1nc(-c2ccccc2)cn1NC(=O)Nc1ccccc1F,PXC50,MAX_EFFECT 18.14814815,< 4
CC(NCc1cc(Cl)cc(Cl)c1)C1CCCN(C(=O)OC(C)(C)C)C1 (stereo unspecified),PXC50,MAX_EFFECT 36.52007648,< 2.7
Clc1cc(Cl)cc(CNCc2c[nH]cn2)c1,PXC50,MAX_EFFECT 24.66539197,< 2.7
Cn1ncc2c(NC3CCCC(O)C3)nc(Nc3ccc(F)c(F)c3)nc21 (stereo unspecified),PXC50,"BOTTOM 4.828241924, HILLSLOPE 1.003842691, MAX_EFFECT 77.73584906, TOP 90.35664451",4.76
Cn1ncc2c(NC3CCOC3)nc(Nc3ccc(F)c(F)c3)nc21 (stereo unspecified),PXC50,"BOTTOM 7.395126545, HILLSLOPE 0.941646955, MAX_EFFECT 86.79245283, TOP 90.65244752",5.1
COc1ccccc1CNC(=O)Nc1ccccc1OC,PXC50,MAX_EFFECT 9.158878505,< 4
CC(NCc1cc(Cl)cc(Cl)c1)C1CCS(=O)(=O)CC1 (stereo unspecified),PXC50,MAX_EFFECT 19.31166348,< 2.7
OCCNc1nccc(Nc2ccc(F)c(F)c2)n1,PXC50,MAX_EFFECT 5.420560748,< 4
CN(CCO)c1nccc(Cl)n1,PXC50,MAX_EFFECT 5.046728972,< 4
N#Cc1c(N)nc(-c2ccccc2)nc1C(F)(F)F,PXC50,MAX_EFFECT 6.666666667,< 4
CCNc1nc(C#N)nc(Nc2ccccc2)n1,PXC50,MAX_EFFECT 38.88888889,< 4
Clc1cc(Cl)cc(CNCc2ccncc2)c1,PXC50,MAX_EFFECT 36.1376673,< 2.7
CN(CCO)c1nccc(Nc2ccc(F)c(F)c2)n1,PXC50,MAX_EFFECT 7.663551402,< 4
COc1ccccc1NC(=O)Nc1c[n+]([O-])ccc1OC,PXC50,MAX_EFFECT 3.018867925,< 4
Clc1cc(Cl)cc(NCc2ccccn2)c1,PXC50,"BOTTOM 0.466583915, HILLSLOPE 0.636268233, MAX_EFFECT 51.05162524, TOP 100.0",2.71
O=c1nc(NCCCNC2CCOc3c(Cl)cc(Cl)cc32)[nH]c2ccccc12 (stereo unspecified),PXC50,"BOTTOM 1.104460677, HILLSLOPE 1.218727258, MAX_EFFECT 102.5925926, TOP 101.9327021",6.05
Clc1cc(Cl)cc(NCc2c[nH]cn2)c1,PXC50,"BOTTOM -1.936831904, HILLSLOPE 1.590281355, MAX_EFFECT 96.5583174, TOP 100.0",3.41
CCn1c(NC(=O)Nc2ccccc2OC)nc2ccccc21,PXC50,MAX_EFFECT 1.111111111,< 4
CN(CCO)c1ccnc(Cl)n1,PXC50,MAX_EFFECT 1.682242991,< 4
Cn1ncc2c(NC3COC3)nc(Nc3ccc(F)c(F)c3)nc21,PXC50,MAX_EFFECT 2.264150943,< 4
CN(C)CCNc1nc(NCCO)c2cnn(C)c2n1,PXC50,MAX_EFFECT 2.277039848,< 4
C[C@@H](CO)Nc1nccc(Nc2ccc(F)c(F)c2)n1,PXC50,MAX_EFFECT 2.697495183,< 4
COc1ccccc1NC(=O)Nc1cccc(O)c1,PXC50,MAX_EFFECT 2.803738318,< 4
NS(=O)(=O)c1cccnc1Nc1cccc(O)c1,PXC50,MAX_EFFECT 3.333333333,< 4
Cc1cccc(Nc2ncccc2S(N)(=O)=O)c1,PXC50,MAX_EFFECT 4.448742747,< 4
COc1ccccc1NC(=O)Nc1cnccc1OC,PXC50,MAX_EFFECT 4.905660377,< 4
NS(=O)(=O)c1cccnc1Nc1ccc(O)cc1,PXC50,MAX_EFFECT 5.185185185,< 4
CC(C)Nc1nc(NCCO)c2cnn(C)c2n1,PXC50,MAX_EFFECT 5.313092979,< 4
Cn1ncc2c(NCCO)nc(N3CCOCC3)nc21,PXC50,MAX_EFFECT 5.69259962,< 4
COc1ccc(Nc2ncccc2S(N)(=O)=O)cc1C(F)(F)F,PXC50,MAX_EFFECT 5.780346821,< 4
COC(=O)c1ccc(OC)c(NC(=O)Nc2ccccc2OC)c1,PXC50,MAX_EFFECT 5.794392523,< 4
COc1ccncc1NC(=O)N1CCOc2ccccc21,PXC50,MAX_EFFECT 6.037735849,< 4
NS(=O)(=O)c1cccnc1Nc1cc(C(=O)O)cc(C(F)(F)F)c1,PXC50,MAX_EFFECT 6.165703276,< 4
CN1CCN(c2nc(NCCO)c3cnn(C)c3n2)CC1,PXC50,MAX_EFFECT 6.165703276,< 4
COC(=O)c1ccc(OC)c(NC(=O)N2CCCc3ccccc32)c1,PXC50,MAX_EFFECT 6.79245283,< 4
NS(=O)(=O)c1cccnc1NC1CCCC1,PXC50,MAX_EFFECT 6.986027944,< 4
